Pin1 inh: inhibitors of human Pin1; 0.009% of 390,000 active; Potency, µM (titrated, usually from 115 µM), without a hit: at the top dose activity, negative = inhibition, most hits filed as inhibitors; Q13526; Pin1 FP peptide displacement, HiFluor488, 10 min; active = well fitted inhibition curve with a large enough effect in the polarisation, with a control signal flat, not every such curve was filed as active; inconclusive = small, poorly fitted or top-dose-only effect, or effect the other way, or a change in a side signal; inactive = no such curve, though single readings can be large or run the other way; the % refers to the polarisation; also: % is scaled to controls: 0 for no effect and ±100 for the full control effect
Target sequence (Q13526 whole entry, looked up): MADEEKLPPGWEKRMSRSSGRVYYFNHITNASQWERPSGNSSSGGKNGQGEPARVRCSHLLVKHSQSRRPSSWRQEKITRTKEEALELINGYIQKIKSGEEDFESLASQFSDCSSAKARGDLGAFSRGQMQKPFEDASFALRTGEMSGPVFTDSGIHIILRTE
Nrf2 block: inhibitors of Nrf2 signaling; A549 ARE-Fluc reporter, luciferase luminescence, 18-24 h; Potency, µM (highest dose often 46 µM), inactives show at the highest dose activity change, negative = inhibition, actives largely listed as inhibitors; 2.1% of 360,000 active; also: % is scaled to controls: 0 for no effect and ±100 for the full control effect; nearly all actives have a fitted effect of over 60% in size
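Cells were seeded and rested 2 h, then exposed to compounds for 18-24 h. CellTiter-Fluor was read first as a viability measure. BugLite was added 15 min before the final luminescent read of ARE-luciferase activity in A549 cells.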
A549 tox: A549 cytotoxicity, counter-screen for Nrf2 inhibitors; Potency, µM (top dose mostly 46 µM), for the others: top-dose activity change, negative = cytotoxicity, most hits filed as inhibitors; A549 ARE-Fluc cells, CellTiter-Fluor viability, 18-24 h; 0.16% of 390,000 active; also: % is scaled to controls: 0 for no effect and ±100 for the full control effect
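Cytotoxicity counterscreen: CellTiter-Fluor fluorescence was measured in A549 ARE_Fluc cells after 18-24 h of compound exposure in a concentration series. The subsequent BugLite luminescent read reports ARE-luciferase activity.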
Nrf2 activator: Nrf2 pathway activation | AREc32 ARE-luciferase reporter (MCF7-derived line), luminescence, 24 h | AID 624171 | 0.31% of 410,000 active | Potency, µM (doses to about 46.1 µM), inactives show at the highest dose activation, hits mostly activators; also: % of control where 0% means no effect; nearly all actives have a fitted effect of over 65% in size
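Steps: seed AREc32_Fluc cells (1000/well, 5% FBS OPTI-MEM); incubate overnight at 37 deg C; add 23 nL compound; incubate 24 hr; add Steady-Glo; hold 30 min RT; read luminescence.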
* = called active by the depositor; ? = inconclusive; · = no result given; [ ] = another dose, or the depositor's remark. Shown are actives, neighbours in structure and some others; about 2.2% of the full set was active somewhere. Unless noted, calls follow the shape of the dose curve; as a rule, active = well fitted curve in the direction sought with a large enough effect; inconclusive = small, poorly fitted or top-dose-only effect, or another doubt; inactive = no such curve, though single readings can be large; an effect the other way counts as inactive or inconclusive. Potency is read from the fitted curve at half-maximal effect.

SMILES	Pin1 inh	Nrf2 block	A549 tox	Nrf2 activator
CC(C)NC(=O)c1ccc(-n2c(-c3ccccc3)cc3c2CCCCC3)cc1	23%	?	-18%	13µM*
CCOC(=O)c1ccc(N2C(=O)c3[nH]nc(-c4ccc(C)cc4)c3C2c2ccc(O)cc2)cc1 (stereo not drawn)	33%	21µM*	-25%	-2%
Cc1ccc(NC(=S)N/N=C/c2ccc([N+](=O)[O-])s2)cc1	33%	?	23µM*	-1%
O=C1CC(c2cccc(Cl)c2)c2cc3c(cc2N1)CCC3 (stereo not drawn)	-10%	-28%	-23%	-1%
Cc1ccc(NS(=O)(=O)c2ccc3c(c2)CCC(=O)N3)cc1F	-9%	-13%	1%	·
Cc1ccc2c(CNCc3cccs3)c(C(=O)O)n(Cc3ccc(F)cc3)c2c1	?	-22%	12µM*	4%
CC1=C(C#N)C(c2ccccc2)C2=C(N1)c1ccccc1C2=O (stereo not drawn)	2%	23µM*	?	0%
CCCn1nnc(NC(=O)/C=C/c2ccccc2)n1	-8%	13%	0%	1%
CN(c1ccccc1)S(=O)(=O)c1cc(C(=O)OCC(=O)c2c(N)n(C)c(=O)n(C)c2=O)ccc1Cl	?	?	4%	0%
Cc1ccc(NC(=O)C2CCN(S(=O)(=O)c3cccc4nsnc34)CC2)cc1F	-7%	0%	14%	-1%
O=C(Nc1cccnc1)c1ccc(Cl)c(S(=O)(=O)N2CCCCCC2)c1	-1%	15µM*	-5%[1.84 µM]	2%
O=C(/C=C/c1ccccc1Cl)Nc1cccc(O)c1	2%	1%	-2%	9%
CC(=O)c1c(C)[nH]c(C(=O)OCC(=O)NCCCc2ccccc2)c1C	-2%	?	-1%	3%
CS(=O)(=O)c1ccc(C(=O)OCC#CCSc2nnc(-c3cccc4ccccc34)o2)cc1	-2%	-2%	-7%	·
C=CC[C@H](CC(=O)N(CCO)Cc1ccccc1)C(=O)N[C@H](COC(=O)[C@H](CC=C)CC(=O)OC(C)(C)C)Cc1c[nH]c2ccccc12	?	?	?	-2%
Cc1cccc(-n2c(CNC(=O)c3cccc(F)c3)nnc2SCC(=O)Nc2ccccc2F)c1	-13%	-6%	-7%	0%
Cc1ccc(-n2nc(C(=O)N(C)c3ccc(C)c(C)c3)c3c4ccccc4n(C)c3c2=O)cc1	1%	1%	4%	0%
Cc1nc2sccn2c1-c1csc(NCc2ccccc2)n1	-2%	8.2µM*	-14%	7%
O=C(C1=C[C@H](C2CCCCC2)C[C@H](OCc2ccc(CO)cc2)O1)N1CCN(Cc2ccc3c(c2)OCO3)CC1	9%	23µM*	?	0%
COc1ccc(N2CCN(CCCNC(=O)C3CCC(CNc4nc(=S)[nH]c5ccccc45)CC3)CC2)cc1 (stereo not drawn)	0%	6.5µM*	?	0%
Cc1cc(F)ccc1NC(=O)CCS(=O)(=O)c1ccc2c(c1)CC(C)N2C(=O)C1CC1 (stereo not drawn)	-6%	-26%	-3%	0%
COc1ccc(CCNc2oc(COc3ccc(Br)cc3)nc2C#N)cc1OC	18%	?	-11%	-2%
CC(=O)c1c(C)[nH]c(C(=O)OCc2nnc(-c3ccccc3)o2)c1C	1%	21µM*	-15%	3%
CCOC(=O)C(C(=O)OCC)C(Nc1cccc(Br)c1)c1ccccc1 (stereo not drawn)	-6%	18µM*	?	?
N#Cc1ccccc1NC(=O)c1ccccc1OCC(=O)Nc1ccc2c(c1)oc1ccccc12	9%	?	3%	3%
SMILES	Pin1 inh	Nrf2 block	A549 tox	Nrf2 activator
Cc1ccccc1OCCCCn1nnc2sc3c(c2c1=O)CCC(C)C3 (stereo not drawn)	5%	8%	7%	0%
CCOc1ccc(-c2noc(CSc3nnc(-c4ccccc4)n3-c3ccccc3)n2)cc1	0%	?	-10%	-1%
CCO[C@H]1OC(C(=O)N2CCN(Cc3ccccc3)CC2)=C[C@@H](c2ccc(C(F)(F)F)cc2)[C@@H]1CCCO	?	29µM*	?	0%
O=C(NNC(=S)NC(=O)c1ccccc1Cl)c1cccc([N+](=O)[O-])c1	1%	-22%	-5%	-1%
CC(=O)Nc1ccc(Nc2nc(C)c([N+](=O)[O-])c(Nc3ccccc3)n2)cc1	0%	16µM*	?	3%
CC(C)(C)c1ccc(OCC(O)CSc2ncn[nH]2)cc1 (stereo not drawn)	?	15µM*	0%	-1%
CSc1ccc(CCNC(=O)c2csc3c2CCCCC3)cc1	0%	5%	-7%	3%
Cn1c(=O)n(C)c2cc(N3CCCCC3)c(NC(=O)c3ccccc3)cc21	0%	4%	-2%	0%
Cc1cc2c(s1)c1cnn(Cc3ccc(Br)cc3)c(=O)c1n2C	4%	11%	-4%	·
COc1ccc(C2NC(=O)N(C)C3=C2C(=O)N(c2cccc(Cl)c2)C3)cc1 (stereo not drawn)	0%	-7%	-16%	0%
CCCCNC(=O)CSc1nc2nc(C)c(Cc3ccccc3C)c(C)n2n1	-2%	-7%[9.27 µM]	-2%	1%
Cc1ccc(CNC(=O)CSc2c(C(C)C)cnc3c2c(=O)n(C)c(=O)n3C)cc1	-5%	·	1%	-1%
Cc1ccc(-c2c3c(=O)n(C)c(=O)n(C)c3c3c(C(F)(F)F)nc4ccccc4n23)cc1	?	-30%	-10%	-1%
NC(=O)N1CCN(c2nc(-c3ccc(Br)cc3)cs2)CC1	-3%	·	·	·
COc1ccccc1-c1cc(C(F)(F)F)nc(S(=O)(=O)CCCC(=O)O)n1	?	·	-18%	11µM*
CN(C)CCNC(=O)c1cccc2ccc(-c3ccc(-c4ccccc4)cc3)nc12	0%	-16%	?	4.5µM*
CCOC(=O)/C(=C\c1ccc(Cl)cc1)c1nc2sc(C)c(C)c2c(=O)[nH]1	52%	18µM*	?	?
CN1CCN(c2oc(COc3ccc(-c4ccccc4)cc3)nc2C#N)CC1	13%	16µM*	?	3%
O=C(CN1C(=O)COc2ccc(S(=O)(=O)N3CCOCC3)cc21)N1CCN(c2cccc(C(F)(F)F)c2)CC1	-7%	-6%	8%	-1%
COc1ccc(NC(=O)CCCOc2ccc(Cl)c(C)c2)cc1S(=O)(=O)N1CCOCC1	6%	18µM*	?	0%
O=S(=O)(c1ccc(NC(=S)N2CCN(c3ccccc3F)CC2)cc1)N1CCOCC1	-2%	13µM*	-3%	-1%
CC(C)OC(=O)c1c(-c2ccccc2)c(-c2ccccc2)nn(C)c1=O	-7%	9.2µM*	-4%	4%
COc1cccc(N2CCN(S(=O)(=O)c3ccc4c(c3)CC(C)N4C(=O)C3CC3)CC2)c1 (stereo not drawn)	2%	?	-1%	0%
COC1=CC(=O)c2c(ccc3ncnc(N)c23)C1=O	·	4.6µM*	7.3µM*	-3%
COc1ccc(NC(=O)c2ccc(C)o2)c([N+](=O)[O-])c1	17%	6%	4%	1%[9.22 µM]
O=[S+]([O-])(c1ccc2nsnc2c1)N1CCN([S+](=O)([O-])c2c(F)cccc2F)CC1	-1%	0%	-2%	·
Cc1ccc(-n2[nH]c(C)c(/C=N/Nc3ccc([N+](=O)[O-])cc3[N+](=O)[O-])c2=O)cc1C	?	?	16µM*	6%

Assay outcomes: PubChem BioAssay, National Center for Advancing Translational Sciences (NCATS)
